In all, about 130,000 compounds went through this assay and about 2,500 (1.9%) were called active.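 The calls were made as follows: active = signal ratio slope over the read window, or its plate-corrected B-score, at least 3 SD from the plate mean, either direction; inactive = the rest.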 Shown is part of a subset that was picked to be rich in actives.

Chain of ATP-sensitive inward rectifier potassium channel 1 (Homo sapiens) (P48048 whole entry, looked up): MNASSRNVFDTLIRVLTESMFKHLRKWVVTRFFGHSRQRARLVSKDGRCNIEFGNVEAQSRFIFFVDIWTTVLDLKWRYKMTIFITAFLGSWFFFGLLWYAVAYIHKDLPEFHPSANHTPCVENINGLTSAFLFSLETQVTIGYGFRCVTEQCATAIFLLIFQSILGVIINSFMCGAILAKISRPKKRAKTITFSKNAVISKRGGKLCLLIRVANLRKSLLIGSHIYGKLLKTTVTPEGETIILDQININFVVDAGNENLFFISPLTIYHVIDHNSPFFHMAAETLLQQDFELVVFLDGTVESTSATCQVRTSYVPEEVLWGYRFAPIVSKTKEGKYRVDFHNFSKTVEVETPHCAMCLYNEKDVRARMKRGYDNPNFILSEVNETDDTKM

The assay concerns the target ATP-sensitive inward rectifier potassium channel 1 (Homo sapiens) (UniProt P48048). As to the kind of experiment: Kir1.1 channel activity modulation, library screen – cell-based, thallium flux, MLSMR library, primary screen (AID 1918).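 Also: B-score of the F/F0 ratio slope over 7 to 12 s after thallium.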 The note with it: Tet-inducible ROMK, thallium flux fluorescence; at 10 µM; actives lie on both sides.
Turning to `O=C(/C=C/c1c(F)cccc1Cl)Nc1nn[nH]n1`, the B-score is -0.796 (inactive). The same measure for `S=c1[nH]nc(-c2cccnc2)n1/N=C/C(Cl)=C\c1ccccc1`: -3.13 (active). The same measure for `CC(=O)N1CCN(c2cccc(C)c2C)CC1`: -0.0972 (inactive); for `COc1cccc(NC(=S)N(Cc2ccc(C)cc2)Cc2ccccn2)c1`: 0.0921 (inactive).

Turning to `O=C(NC1CCCC1)C(c1ccccn1)N(C(=O)c1csnn1)C1CCCC1` (stereo not given), the B-score was 0.761 (inactive). `CCOC(=O)CSc1ccccn1`: the B-score was -0.519 (inactive). Consider `Cc1nc2ccccc2cc1C(=O)N/N=C/c1ccc([N+](=O)[O-])cc1`, for which the B-score was -0.145 (inactive). As for `NS(=O)(=O)c1ccc(NC(=O)/C=C/c2ccccc2Cl)cc1`, the B-score was 0.913 (inactive).

Regarding `Cn1c(-c2ccccc2)c[n+]2c1CCCCC2`, the B-score is 0.591 (inactive). The same measure for `COc1ccc(/C=C/C(=O)N2CCCC2)cc1OC`: 1.08 (inactive); for `CCS(=O)(=O)C1=NSC2=NC(=O)/C(=C\c3cc(C)n(-c4cccc(OC)c4)c3C)C(=N)N21`: 1.02 (inactive); for `c1ccc(C2c3[nH]c4ccccc4c3CCN2Cc2cccn2-c2cccnc2)nc1` (stereo not given): -0.00648 (inactive). The same measure for `CCN(CC)CC1(O)CCN(C(=O)c2ccc(Cl)c(Cl)c2)CC1`: 0.898 (inactive); for `Cc1ccc(-c2csc(NNC(=O)c3ccccc3)n2)cc1`: -0.0341 (inactive); for `S=C(NCc1ccco1)Nc1ccc2c(c1)OCCO2`: 0.904 (inactive). Next, `Cc1ccc(S(=O)(=O)N(C)C2(C)CCS(=O)(=O)C2)cc1` (stereo not given): 1.47 (inactive); `COC(=O)c1ccccc1NC(=O)C1CCN(S(=O)(=O)c2cc(OC)ccc2OC)CC1`: 2.29 (active). On to `COc1ccc(C2C(C(C)=O)=C(O)C(=O)N2c2nccs2)cc1` (stereo not given), for which the B-score is 0.28 (inactive). The same measure for `Cc1ccc(N2C(=O)CC(Nc3cccc4ccccc34)C2=O)cc1` (stereo not given): -0.14 (inactive); for `CCCOc1ccc(C(=O)NCCc2ccccc2)cc1`: 0.056 (inactive); for `O=C(C1CCCN1S(=O)(=O)c1ccc(Br)cc1)N1CCOCC1` (stereo not given): -0.207 (inactive). With `CCOc1ccc(N2CC(C(=O)NCCN3C(=O)S/C(=C\c4cccnc4)C3=O)CC2=O)cc1` (stereo not given), the B-score was 0.439 (inactive). The same measure for `CNC(=O)/C(C#N)=C/c1c(F)cccc1Cl`: -5.65 (active). The same measure for `COc1ccc(-c2nc3cnccn3c2NC(C)(C)CC(C)(C)C)cc1O`: -0.227 (inactive). On to `Cc1cccc2cc(CN(Cc3nnnn3Cc3ccccc3)C3CCCC3)c(=O)[nH]c12`, for which the B-score was -4.07 (active). Next, `Cc1noc(COc2ccccc2OCC(O)CNC(C)(C)C)n1` (stereo not given): -0.0138 (inactive); `CCN(CC)S(=O)(=O)c1ccc(NC(=O)c2cccnc2Cl)c(NC(=O)c2cccnc2Cl)c1`: 0.845 (inactive). Next, `O=C(CSc1nc2ccccc2o1)N/N=C/c1ccccc1C(=O)O`: 0.754 (inactive). Next, `COc1ccc(S(=O)(=O)N2CCCCCC2)cc1C(=O)OCC(=O)Nc1cc(C)on1`: 0.559 (inactive); `CN1CCN(CC(=O)Nc2cccc([N+](=O)[O-])c2)CC1`: 0.51 (inactive); `O=C(CN(C(=O)c1csnn1)c1cccc(F)c1)NCc1ccc(F)cc1`: 0.442 (inactive).

In the case of `C=CCOC(=O)C1=C(C)N=C2SCCC(=O)N2C1/C=C/c1ccccc1OC` (stereo not given), the B-score was -2.24 (inactive). The same measure for `C=CCn1c(-c2sc(-c3ccccc3)nc2C)n[nH]c1=S`: -0.143 (inactive).

Regarding `CCOC(=O)C1CCN(C(=O)c2ccccc2N(C)S(=O)(=O)c2ccccc2)CC1`, the B-score is 0.0133 (inactive). The same measure for `CC1(C)C=C2[C@H]3CC[C@@H]4[C@@]5(C)CCC(=O)C(C)(C)[C@@H]5CC[C@@]4(C)[C@]3(C)CC[C@@]2(C(=O)O)CC1`: 3.78 (active). Next, `CC1=NN(Cc2ccccc2)C(=O)/C1=C/c1ccc(N(C)C)cc1`: -0.804 (inactive); `O=C(CCS(=O)(=O)Cc1ccccc1)Nc1ccc2c(c1)OCCO2`: 0.0737 (inactive). Next, `COc1ccc(NC(=O)C(C)SCc2ccccc2)cc1` (stereo not given): 0.339 (inactive). Regarding `COC(=O)C1=CN(C)C=C(C(=O)OC)C1c1ccc(Cl)cc1Cl`, the B-score is 0.118 (inactive). For the compound `CN(C)c1ccc(/C=C/C(=O)c2ccc(C(C)(C)C)cc2)cc1[N+](=O)[O-]`, the B-score was -0.617 (inactive). The same measure for `COCCNC(=O)CCCn1c(=O)c2ccccc2n(Cc2cccc([N+](=O)[O-])c2)c1=O`: -1.13 (inactive); for `Cc1[nH]c2ccccc2c1/C=C(/C#N)C(=O)NC(C)C`: 0.27 (inactive).

For `COC(=O)CNC(=O)c1ccccc1F`, the B-score was 0.963 (inactive). As to `Cc1cccc(Oc2c([N+](=O)[O-])c(=O)n(C)c3ccccc23)c1`, the B-score was -2.67 (active).

In the case of `COc1ccc(N=Cc2c(O)[nH]c3ccccc23)cc1OC`, the B-score is 2.81 (active). The same measure for `O=C(Nc1nc2ccc([N+](=O)[O-])cc2s1)c1ccc(S(=O)(=O)N2CCCc3ccccc32)cc1`: -2.44 (inactive). The same measure for `CCN(CC)C(=O)CN(c1cccc([N+](=O)[O-])c1)S(=O)(=O)c1ccccc1`: 0.165 (inactive). On to `Cc1ccc(C(=O)O)cc1NC(=O)c1ccc(Cn2nc(C)c(Cl)c2C)o1`, for which the B-score is -0.188 (inactive). The same measure for `N#Cc1c(-c2ccc(F)cc2)nc(-c2ccccc2)[nH]c1=O`: -1.43 (inactive); for `Cc1ccccc1CCN(CC(=O)NC1CCCCC1)C(=O)c1csnn1`: -3.14 (active). The same measure for `O=C(Cc1ccc([N+](=O)[O-])cc1)N/N=C/c1ccco1`: -1.24 (inactive); for `COC(=O)C(C)C1Sc2ccccc2NC1=O` (stereo not given): -0.193 (inactive); for `COCCn1c(Cc2cccn2C)nnc1SCC(=O)Nc1nccs1`: -0.191 (inactive). As to `Cn1cnc(S(=O)(=O)Nc2ccc3c(c2)OCCO3)c1`, the B-score was 1.18 (inactive).

`O=C(/C=C/c1ccccc1[N+](=O)[O-])OC1CCCCC1=O` (stereo not given): the B-score is 0.69 (inactive). The same measure for `CS(=O)(=O)N(Cc1ccccc1Cl)c1ccc(C(=O)NCc2cccnc2)cc1`: -0.455 (inactive); for `O=C(/C=C/c1ccc(Cl)c([N+](=O)[O-])c1)c1cccnc1`: -6.38 (active). Consider `Fc1ccc2[nH]c3c(N4CCN(Cc5ccc6c(c5)OCO6)CC4)ncnc3c2c1`, for which the B-score was -3.14 (active). Next, `COc1ccc(-c2ccc(CNCCCN3CCOCC3)o2)cc1Cl`: -0.161 (inactive); `COc1cc(-n2c(C)nc3cc(C(=O)NCc4ccco4)ccc32)cc(OC)c1OC`: 2.33 (inactive).

The record behind these values is PubChem BioAssay AID1918 (Vanderbilt High Throughput Screening Facility, 2009).
